Data as given in ChEMBL document CHEMBL2218924, “A broad activity screen in support of a chemogenomic map for kinase signalling research and drug discovery” (Biochem J, 2013).

target: ALK tyrosine kinase receptor (Homo sapiens) (UniProt Q9UM73); conditions: at 10 µM
Sequence (Q9UM73 19-1620 limits assumed): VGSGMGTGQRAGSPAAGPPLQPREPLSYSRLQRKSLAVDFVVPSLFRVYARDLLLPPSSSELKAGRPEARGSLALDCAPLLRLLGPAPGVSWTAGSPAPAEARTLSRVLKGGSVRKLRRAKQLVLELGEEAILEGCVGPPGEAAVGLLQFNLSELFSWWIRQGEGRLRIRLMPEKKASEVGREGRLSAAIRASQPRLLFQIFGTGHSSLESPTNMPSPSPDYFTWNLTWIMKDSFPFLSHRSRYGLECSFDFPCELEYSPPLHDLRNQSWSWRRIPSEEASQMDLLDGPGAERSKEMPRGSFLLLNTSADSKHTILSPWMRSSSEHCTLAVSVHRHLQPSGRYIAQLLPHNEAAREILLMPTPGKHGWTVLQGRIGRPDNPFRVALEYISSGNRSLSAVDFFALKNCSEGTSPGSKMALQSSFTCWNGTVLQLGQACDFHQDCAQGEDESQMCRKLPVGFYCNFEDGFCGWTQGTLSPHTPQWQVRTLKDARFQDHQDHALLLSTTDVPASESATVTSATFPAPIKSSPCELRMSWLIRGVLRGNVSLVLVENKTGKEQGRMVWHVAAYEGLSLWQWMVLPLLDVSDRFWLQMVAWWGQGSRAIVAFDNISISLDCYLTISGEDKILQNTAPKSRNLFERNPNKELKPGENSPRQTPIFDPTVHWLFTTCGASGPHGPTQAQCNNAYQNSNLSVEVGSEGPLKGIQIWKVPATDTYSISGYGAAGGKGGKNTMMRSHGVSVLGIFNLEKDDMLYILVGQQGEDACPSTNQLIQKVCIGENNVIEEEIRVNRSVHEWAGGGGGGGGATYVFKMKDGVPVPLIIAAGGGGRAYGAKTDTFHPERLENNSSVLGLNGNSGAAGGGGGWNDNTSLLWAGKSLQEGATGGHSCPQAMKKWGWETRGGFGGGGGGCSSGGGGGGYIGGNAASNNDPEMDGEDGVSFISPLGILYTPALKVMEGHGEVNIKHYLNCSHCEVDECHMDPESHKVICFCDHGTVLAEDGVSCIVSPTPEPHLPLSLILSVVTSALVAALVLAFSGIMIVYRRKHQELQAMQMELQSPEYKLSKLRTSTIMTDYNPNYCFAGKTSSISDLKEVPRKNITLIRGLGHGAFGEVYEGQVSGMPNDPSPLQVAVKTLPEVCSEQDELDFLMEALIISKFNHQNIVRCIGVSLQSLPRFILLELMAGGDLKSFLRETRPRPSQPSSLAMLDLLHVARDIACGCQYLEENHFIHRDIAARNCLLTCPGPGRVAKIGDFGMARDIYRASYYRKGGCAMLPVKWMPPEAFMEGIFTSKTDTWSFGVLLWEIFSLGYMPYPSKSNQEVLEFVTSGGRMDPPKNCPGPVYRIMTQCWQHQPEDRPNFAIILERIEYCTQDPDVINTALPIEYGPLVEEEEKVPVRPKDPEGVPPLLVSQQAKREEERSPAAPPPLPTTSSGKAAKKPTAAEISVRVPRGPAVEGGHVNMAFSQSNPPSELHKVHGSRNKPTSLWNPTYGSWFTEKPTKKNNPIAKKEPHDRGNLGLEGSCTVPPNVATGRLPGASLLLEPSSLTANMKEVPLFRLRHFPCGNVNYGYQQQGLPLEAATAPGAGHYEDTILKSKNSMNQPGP

Compound	residual activity
O=C1Nc2ccc(Br)cc2/C1=C\c1cc2c([nH]1)CCCC2	112%
C[C@@H](N)[C@H]1CC[C@H](C(=O)Nc2ccncc2)CC1	126%
c1ccc(-c2n[nH]c3c2oc2ccccc23)cc1	32%
Cc1nc(-c2ccccc2)c(-c2ccncc2)o1	99%
Cc1cc(Nc2nc(-c3ccccc3)nc3ccccc23)n[nH]1	15%
CCN(CC)C(=O)c1ccc(Nc2nc(OCC3CCCCC3)c3nc[nH]c3n2)cc1	6%
COc1cc2ncnc(Nc3ccc(O)c(Br)c3)c2cc1OC	3%
COc1cccc(-c2cc(=O)c3ccccc3o2)c1N	83%
Oc1n[nH]c2nnc(-c3c(-c4ccccc4)nn4ccccc34)cc12	89%
Cc1cc2ncc(-c3ccccc3)nc2cc1C	60%
CO[C@@H]1[C@H](N(C)C(=O)c2ccccc2)C[C@H]2O[C@]1(C)n1c3ccccc3c3c4c(c5c6ccccc6n2c5c31)C(=O)NC4	33%
COc1ccc(S(=O)(=O)N(CCO)c2ccccc2CN(C)C/C=C/c2ccc(Cl)cc2)cc1	59%
O=C1NC(=O)c2c1c1c3ccccc3[nH]c1c1[nH]c3cc(Br)ccc3c21	69%
COc1cc2ncnc(Nc3ccc(NC(=O)c4ccccc4)cc3)c2cc1OC	57%
NC(=O)c1ccc2[nH]c(-c3ccc(Oc4ccc(Cl)cc4)cc3)nc2c1	87%
O=Nc1c(-c2c(O)[nH]c3ccccc23)[nH]c2ccccc12	18%

Compound	residual activity
CC(=O)c1ccc(N2CCOCC2)cc1O	93%
COc1ccc(OC)c2c(=S)c3ccccc3[nH]c12	76%
O=C1Nc2ccccc2/C1=C1/Nc2ccccc2/C1=N\OCCC(O)CO (stereo unspecified)	2%
c1ccc2c(-c3ccncc3)c[nH]c2c1	105%
Nc1ccc2ncnc(NCCc3ccc(Oc4ccccc4)cc3)c2c1	67%
CO[C@H]1C[C@@H]2CC[C@@H](C)[C@@](O)(O2)C(=O)C(=O)N2CCCC[C@H]2C(=O)O[C@H]([C@H](C)C[C@@H]2CC[C@@H](O)[C@H](OC)C2)CC(=O)[C@H](C)/C=C(\C)[C@@H](O)[C@@H](OC)C(=O)[C@H](C)C[C@H](C)/C=C/C=C/C=C/1C	32%
O=C1Nc2cc(Br)ccc2/C1=C1/Nc2ccccc2/C1=N\O	10%
O=[N+]([O-])c1ccc(-c2nc(-c3ccc(F)cc3)c(-c3ccncc3)[nH]2)cc1	65%
CCOc1cc2ncnc(Nc3cccc(Br)c3)c2cc1OCC	39%
COc1ccc(C(=O)Nc2sc3c(c2C(N)=O)CCCC3)cc1OC	72%
N#Cc1cnc2cnc(NCc3cccnc3)cc2c1Nc1ccc(F)c(Cl)c1	75%
O=C1c2ccccc2-[n+]2ccc3c([nH]c4ccccc43)c21	83%
Oc1ccc(Nc2nc(-c3ccc(Cl)cc3)cs2)cc1	62%
CC(=O)O/N=C1\C(=C2\C(=O)Nc3cc(Br)ccc32)Nc2ccccc21	40%
CC(C)n1cnc2c(NCc3ccccc3)nc(NCCCO)nc21	64%

target: T1, Activin receptor type-1B (Homo sapiens) (UniProt P36896); conditions: at 1 µM
T1 sequence (whole entry): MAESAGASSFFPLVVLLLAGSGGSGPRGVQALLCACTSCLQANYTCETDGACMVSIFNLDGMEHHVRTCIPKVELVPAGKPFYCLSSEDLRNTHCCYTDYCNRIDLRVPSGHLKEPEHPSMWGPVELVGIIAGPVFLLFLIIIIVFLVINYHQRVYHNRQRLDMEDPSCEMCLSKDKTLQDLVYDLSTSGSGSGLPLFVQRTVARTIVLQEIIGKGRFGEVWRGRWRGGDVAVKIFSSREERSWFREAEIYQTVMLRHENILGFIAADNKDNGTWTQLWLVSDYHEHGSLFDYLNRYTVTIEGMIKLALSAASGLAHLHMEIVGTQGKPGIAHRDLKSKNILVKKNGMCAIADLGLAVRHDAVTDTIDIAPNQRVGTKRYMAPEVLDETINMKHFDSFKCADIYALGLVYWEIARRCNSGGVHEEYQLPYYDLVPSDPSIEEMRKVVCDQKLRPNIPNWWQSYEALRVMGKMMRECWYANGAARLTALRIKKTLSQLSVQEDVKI

Compound	residual activity
O=C1Nc2ccc(Br)cc2/C1=C\c1cc2c([nH]1)CCCC2	112%
C[C@@H](N)[C@H]1CC[C@H](C(=O)Nc2ccncc2)CC1	82%
c1ccc(-c2n[nH]c3c2oc2ccccc23)cc1	134%
Cc1nc(-c2ccccc2)c(-c2ccncc2)o1	119%
Cc1cc(Nc2nc(-c3ccccc3)nc3ccccc23)n[nH]1	96%
COc1cc2ncnc(Nc3ccc(O)c(Br)c3)c2cc1OC	111%
COc1cccc(-c2cc(=O)c3ccccc3o2)c1N	111%
CN(C)CCCn1cc(C2=C(c3c[nH]c4ccccc34)C(=O)NC2=O)c2ccccc21	119%
CO[C@@H]1[C@H](N(C)C(=O)c2ccccc2)C[C@H]2O[C@]1(C)n1c3ccccc3c3c4c(c5c6ccccc6n2c5c31)C(=O)NC4	128%
COc1ccc(S(=O)(=O)N(CCO)c2ccccc2CN(C)C/C=C/c2ccc(Cl)cc2)cc1	96%
O=C1NC(=O)c2c1c1c3ccccc3[nH]c1c1[nH]c3cc(Br)ccc3c21	106%
NC(=O)c1ccc2[nH]c(-c3ccc(Oc4ccc(Cl)cc4)cc3)nc2c1	111%
O=Nc1c(-c2c(O)[nH]c3ccccc23)[nH]c2ccccc12	104%
CC(=O)c1ccc(N2CCOCC2)cc1O	129%
COc1ccc(OC)c2c(=S)c3ccccc3[nH]c12	90%
Nc1ccc2ncnc(NCCc3ccc(Oc4ccccc4)cc3)c2c1	102%
CO[C@H]1C[C@@H]2CC[C@@H](C)[C@@](O)(O2)C(=O)C(=O)N2CCCC[C@H]2C(=O)O[C@H]([C@H](C)C[C@@H]2CC[C@@H](O)[C@H](OC)C2)CC(=O)[C@H](C)/C=C(\C)[C@@H](O)[C@@H](OC)C(=O)[C@H](C)C[C@H](C)/C=C/C=C/C=C/1C	115%
O=C1Nc2cc(Br)ccc2/C1=C1/Nc2ccccc2/C1=N\O	109%
Cc1cncc2cccc(S(=O)(=O)N3CCCN(C(=O)CN)C[C@H]3C)c12	137%
O=[N+]([O-])c1ccc(-c2nc(-c3ccc(F)cc3)c(-c3ccncc3)[nH]2)cc1	38%
CCOc1cc2ncnc(Nc3cccc(Br)c3)c2cc1OCC	125%
O=C1c2ccccc2-[n+]2ccc3c([nH]c4ccccc43)c21	110%
Oc1ccc(Nc2nc(-c3ccc(Cl)cc3)cs2)cc1	104%
CC(=O)O/N=C1\C(=C2\C(=O)Nc3cc(Br)ccc32)Nc2ccccc21	100%
CC(C)n1cnc2c(NCc3ccccc3)nc(NCCCO)nc21	106%
